In PubChem BioAssay (NCI):
The panel holds about 83,000 compounds, 20% with a hit somewhere; the sample as a whole holds those more often.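 Assay: single dose, 48 h. Readout: percent growth (0 = no net growth; negative = cell death). Active: <10.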 Active and inactive are the calls of the source.

System: IGROV1 ovarian
Assay: NCI-60 one-dose screen, 48 h (100 = growth as untreated, 0 = no growth, -100 = all killed)
Settings: 10 µM

| Structure (SMILES) | growth |
| --- | --- |
| CCOC(=O)c1cc(C(=O)c2cc(OC)c(OC)c(OC)c2)n2ncc3ccccc3c12 | 75.9% (inactive) |
| Cc1c(Cl)cccc1NC(=O)CCCl | 104% (inactive) |
| Cc1ccc(S(=O)(=O)N(C)CCCCCC(=O)O)cc1 | 99.4% (inactive) |
| COc1cc(-c2nn(-c3cccc(NC(=O)NCCNS(=O)(=O)c4ccc(Cl)cc4)c3)cc2-c2ccncc2)ccc1Cl | 25.2% (inactive) |
| CC(=O)Oc1cc(OC(C)=O)c2ccccc2c1OC(C)=O | 63.1% (inactive) |
| COc1cc(-c2nn(-c3cccc(NC(=O)CN4CCOCC4)c3)cc2-c2cccnc2)ccc1Cl | 79.6% (inactive) |
| Cc1ccc(NCCNCC(C)(C)O)c2c(=O)c3ccc(Cl)cc3sc12 | 29.8% (inactive) |
| COC(=O)C1(O)NC(=C(C#N)C#N)C(C#N)=C1C(=O)c1ccc(OC)c(OC)c1 (stereo not given) | 101% (inactive) |
| CCN(CC)CCOc1ccc2c(c1O)C(=O)c1ccccc1C2=O | 97.3% (inactive) |
| COc1cc(-c2nn(-c3ccc(NC(=O)NCCCNC(=O)c4ccccc4)cc3)cc2-c2ccncc2)ccc1Cl | 38.1% (inactive) |
| COc1ccc2nc(-c3ccc(Cl)cc3)cc(-c3nnc(SC/C(=N\O)c4ccccc4)n3-c3ccccc3)c2c1 | 105% (inactive) |
| CCOS(=O)(=O)c1c(C(C)C)cc(C(C)C)cc1C(C)C | 93.5% (inactive) |
| O=S(=O)(O)c1cccc(Nc2ccc3ccccc3c2)c1 | 84.4% (inactive) |
| CN(C)CCCSc1ccccc1NC1=C(Cl)C(=O)C(Nc2ccccc2SCCCN(C)C)=C(Cl)C1=O | -63.5% (active) |
| Brc1ccc2c(c1)-c1ccccc1C1=NCCN12 | 27.1% (inactive) |
| CC(C)CCN(CCC(C)C)CC(=O)Nc1ccc(S(=O)(=O)c2ccc(NC(=O)CN(CCC(C)C)CCC(C)C)cc2)cc1 | 12.1% (inactive) |
| CCNCC(=O)Nc1ccc(C(=O)OCC)cc1 | 99.3% (inactive) |
| O=C(NCCCNS(=O)(=O)c1ccc(Cl)cc1)Nc1ccc(-n2cc(-c3ccncc3)c(-c3ccc(Cl)c(O)c3)n2)cc1 | 62% (inactive) |
| C1CN(CC2CCC(CN3CCOCC3)O2)CCO1 (stereo not given) | 108% (inactive) |
| CCN(CC)CC(=O)N(CC)c1ccc(C)c(Cl)c1 | 101% (inactive) |

| Structure (SMILES) | growth |
| --- | --- |
| CC(CN(C)C)Oc1ccc(OC(C)CN(C)C)c2c1C(=O)c1ccccc1C2=O (stereo not given) | 37.3% (inactive) |
| O=C1c2ccccc2C(=O)c2c1ccc(C(Br)Br)c2[N+](=O)[O-] | -55% (active) |
| COc1cc(-c2nn(-c3cccc(NC(=O)CCN4CCN(c5ccccc5)CC4)c3)cc2-c2ccncc2)ccc1Cl | 32.7% (inactive) |
| O=C(Nc1ccc(F)cc1)c1cc2ccccc2cc1O | 68.4% (inactive) |
| O=C(Nc1ccc2c(O)cc(S(=O)(=O)O)cc2c1)c1ccc([N+](=O)[O-])cc1 | 102% (inactive) |
| CN(C)CCCOc1cccc(NC2=C(Cl)C(=O)C(Nc3cccc(OCCCN(C)C)c3)=C(Cl)C2=O)c1 | -67.4% (active) |
| COc1cc(OC)c2c(=O)c(O)c(-c3ccccc3)oc2c1 | 78.8% (inactive) |
| CC(=O)Nc1ccc(CC[C@H]2CCC/C=C/[C@@H]3C[C@H](O)C[C@H]3[C@H](O)/C=C/C(=O)O2)cc1 | 20.3% (inactive) |
| Nc1ncnc2c1ncn2C1(CO)OCC(O)C(O)C1O (stereo not given) | 105% (inactive) |
| O=C(Nc1cccc2c1CCCC2)c1cc2ccccc2cc1O | 32.1% (inactive) |
| CN(C)CCCOc1ccccc1NC1=C(Cl)C(=O)C(Nc2ccccc2OCCCN(C)C)=C(Cl)C1=O | -44.8% (active) |
| O=C(N/N=C/c1ccc([N+](=O)[O-])cc1)c1ccccc1Nc1cccc(C(F)(F)F)c1 | 67.3% (inactive) |
| NNC(=O)Oc1c(Cl)cc(Cl)cc1[N+](=O)[O-] | 101% (inactive) |
| Nc1ccc(/C=N/Nc2ccnc3c(O)cccc23)c2cccnc12 | 60.2% (inactive) |
| O=S(=O)(O)c1ccc(Cl)cc1 | 103% (inactive) |
| COc1cc(-c2nn(-c3cccc(NC(=O)NCCNC(=O)c4cccc(C(F)(F)F)c4)c3)cc2-c2ccncc2)ccc1Cl | 57.3% (inactive) |
| CCOC(=O)c1cc(C(=O)c2cc(OC)c(OC)c(OC)c2)n2ccc(-c3cc[n+](CC(=O)c4cc(OC)c(OC)c(OC)c4)cc3)cc12 | 83.2% (inactive) |
| CCOC(=O)c1cc(C(=O)c2cc(OC)c(OC)c(OC)c2)n2nc(C)ccc12 | 39.8% (inactive) |
| CCOC(=O)c1cc(C(=O)c2ccc(Cl)cc2)n2ccc(-c3cc[n+](CC(=O)c4ccc(OC)cc4)cc3)cc12 | 93.2% (inactive) |
| C/C=C/CSC(C)(C)C(=O)NC | 115% (inactive) |

System: OVCAR-3 ovarian
Assay: as above
Settings: 10 µM

| Structure (SMILES) | growth |
| --- | --- |
| CCOC(=O)c1cc(C(=O)c2cc(OC)c(OC)c(OC)c2)n2ncc3ccccc3c12 | 47% (inactive) |
| Cc1c(Cl)cccc1NC(=O)CCCl | 102% (inactive) |
| Cc1ccc(S(=O)(=O)N(C)CCCCCC(=O)O)cc1 | 106% (inactive) |
| COc1cc(-c2nn(-c3cccc(NC(=O)NCCNS(=O)(=O)c4ccc(Cl)cc4)c3)cc2-c2ccncc2)ccc1Cl | 2.8% (active) |
| CC(=O)Oc1cc(OC(C)=O)c2ccccc2c1OC(C)=O | 84.1% (inactive) |
| COc1cc(-c2nn(-c3cccc(NC(=O)CN4CCOCC4)c3)cc2-c2cccnc2)ccc1Cl | 77.2% (inactive) |
| Cc1ccc(NCCNCC(C)(C)O)c2c(=O)c3ccc(Cl)cc3sc12 | -13.4% (active) |
| COC(=O)C1(O)NC(=C(C#N)C#N)C(C#N)=C1C(=O)c1ccc(OC)c(OC)c1 (stereo not given) | 107% (inactive) |
| CCN(CC)CCOc1ccc2c(c1O)C(=O)c1ccccc1C2=O | 94.7% (inactive) |
| COc1cc(-c2nn(-c3ccc(NC(=O)NCCCNC(=O)c4ccccc4)cc3)cc2-c2ccncc2)ccc1Cl | 20.6% (inactive) |
| COc1ccc2nc(-c3ccc(Cl)cc3)cc(-c3nnc(SC/C(=N\O)c4ccccc4)n3-c3ccccc3)c2c1 | 86.4% (inactive) |
| CCOS(=O)(=O)c1c(C(C)C)cc(C(C)C)cc1C(C)C | 103% (inactive) |
| O=S(=O)(O)c1cccc(Nc2ccc3ccccc3c2)c1 | 97.5% (inactive) |
| CN(C)CCCSc1ccccc1NC1=C(Cl)C(=O)C(Nc2ccccc2SCCCN(C)C)=C(Cl)C1=O | -93% (active) |
| Brc1ccc2c(c1)-c1ccccc1C1=NCCN12 | -32.7% (active) |
| CC(C)CCN(CCC(C)C)CC(=O)Nc1ccc(S(=O)(=O)c2ccc(NC(=O)CN(CCC(C)C)CCC(C)C)cc2)cc1 | 22.7% (inactive) |
| CCNCC(=O)Nc1ccc(C(=O)OCC)cc1 | 99.9% (inactive) |
| O=C(NCCCNS(=O)(=O)c1ccc(Cl)cc1)Nc1ccc(-n2cc(-c3ccncc3)c(-c3ccc(Cl)c(O)c3)n2)cc1 | 50% (inactive) |
| C1CN(CC2CCC(CN3CCOCC3)O2)CCO1 (stereo not given) | 112% (inactive) |
| CCN(CC)CC(=O)N(CC)c1ccc(C)c(Cl)c1 | 102% (inactive) |

| Structure (SMILES) | growth |
| --- | --- |
| CC(CN(C)C)Oc1ccc(OC(C)CN(C)C)c2c1C(=O)c1ccccc1C2=O (stereo not given) | 55% (inactive) |
| O=C1c2ccccc2C(=O)c2c1ccc(C(Br)Br)c2[N+](=O)[O-] | -84% (active) |
| COc1cc(-c2nn(-c3cccc(NC(=O)CCN4CCN(c5ccccc5)CC4)c3)cc2-c2ccncc2)ccc1Cl | 16.2% (inactive) |
| O=C(Nc1ccc(F)cc1)c1cc2ccccc2cc1O | 84.6% (inactive) |
| O=C(Nc1ccc2c(O)cc(S(=O)(=O)O)cc2c1)c1ccc([N+](=O)[O-])cc1 | 104% (inactive) |
| CN(C)CCCOc1cccc(NC2=C(Cl)C(=O)C(Nc3cccc(OCCCN(C)C)c3)=C(Cl)C2=O)c1 | -96% (active) |
| COc1cc(OC)c2c(=O)c(O)c(-c3ccccc3)oc2c1 | 68.4% (inactive) |
| CC(=O)Nc1ccc(CC[C@H]2CCC/C=C/[C@@H]3C[C@H](O)C[C@H]3[C@H](O)/C=C/C(=O)O2)cc1 | 6.39% (active) |
| Nc1ncnc2c1ncn2C1(CO)OCC(O)C(O)C1O (stereo not given) | 103% (inactive) |
| O=C(Nc1cccc2c1CCCC2)c1cc2ccccc2cc1O | 28.2% (inactive) |
| CN(C)CCCOc1ccccc1NC1=C(Cl)C(=O)C(Nc2ccccc2OCCCN(C)C)=C(Cl)C1=O | -90.5% (active) |
| O=C(N/N=C/c1ccc([N+](=O)[O-])cc1)c1ccccc1Nc1cccc(C(F)(F)F)c1 | 103% (inactive) |
| NNC(=O)Oc1c(Cl)cc(Cl)cc1[N+](=O)[O-] | 107% (inactive) |
| Nc1ccc(/C=N/Nc2ccnc3c(O)cccc23)c2cccnc12 | 20% (inactive) |
| O=S(=O)(O)c1ccc(Cl)cc1 | 103% (inactive) |
| COc1cc(-c2nn(-c3cccc(NC(=O)NCCNC(=O)c4cccc(C(F)(F)F)c4)c3)cc2-c2ccncc2)ccc1Cl | 16.2% (inactive) |
| CCOC(=O)c1cc(C(=O)c2cc(OC)c(OC)c(OC)c2)n2ccc(-c3cc[n+](CC(=O)c4cc(OC)c(OC)c(OC)c4)cc3)cc12 | 82% (inactive) |
| CCOC(=O)c1cc(C(=O)c2cc(OC)c(OC)c(OC)c2)n2nc(C)ccc12 | 12.5% (inactive) |
| CCOC(=O)c1cc(C(=O)c2ccc(Cl)cc2)n2ccc(-c3cc[n+](CC(=O)c4ccc(OC)cc4)cc3)cc12 | 37.4% (inactive) |
| C/C=C/CSC(C)(C)C(=O)NC | 108% (inactive) |
